Screens: PubChem BioAssay, National Center for Advancing Translational Sciences (NCATS)
Shown are actives, neighbours in structure and some others; about 3% of the full set was active somewhere.
Tau ThT inhib – qHTS for Inhibitors of Tau Fibril Formation, Thioflavin T Binding; recombinant tau K18 P301L, heparin-induced fibrillization, ThT fluorescence; Microtubule-associated protein tau (Homo sapiens), P10636; hit rate 2.1% among 270,000; Potency, µM (series often up to 57.4 µM), for the others: at the top dose activity, negative = inhibition, hits mostly inhibitors; note: nearly all actives have a fitted effect of over 55% in size
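Recombinant human tau K18 fragment […] carrying P301L, 15 uM unlabeled plus 0.24 uM Alexa 594-labeled, was fibrillized with 20 uM heparin in 100 mM sodium acetate pH 7 for 6 hr at 37 C; 30 uM ThT fluorescence read after 1 hr.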
Tau fibril FP – qHTS for Inhibitors of Tau Fibril Formation, Fluorescence Polarization; Potency, µM (top dose mostly 57.7 µM), inactives show at the highest dose activity, negative = inhibition, actives largely listed as inhibitors; K18 P301L tau heparin fibrillization, Alexa594 FP, 6 h; hit rate 0.39% among 280,000; AID 1468, 2008; Microtubule-associated protein tau (Homo sapiens), P10636; note: nearly all actives have a fitted effect of over 55% in size
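Steps: dispense K18 P301L tau (15 uM plus 0.24 uM Alexa 594 tracer, final) in pH 7 sodium acetate; add compound; add heparin (20 uM final); incubate 6 hr, 37 C; add ThT (30 uM final); after 1 hr ambient, read FP.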
TexasRed fluor – Total Fluorescence Counterscreen for Inhibitors of the Interaction of Thyroid Hormone Receptor and Steroid Receptor Coregulator 2; TRb/SRC2 Texas Red total fluorescence interference; Potency, µM (top dose mostly 106 µM), for inactives: at the highest dose fluorescence change, negative = quenching; hit rate 0.29% among 280,000; active = well fitted curve in either direction with a large enough effect; inconclusive = small, poorly fitted or top-dose-only effect
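Human TRβ ligand-binding domain (0.6 uM) and Texas Red SRC2 peptide (20 nM) in Tris buffer with 1 uM T3 and 5% DMSO were incubated with pinned compound for 5 hr at ambient temperature. Total fluorescence was computed as S + 2P (555/632 nm).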
TRb-SRC2 inh – qHTS for Inhibitors of the Interaction of Thyroid Hormone Receptor and Steroid Receptor Coregulator 2 | Thyroid hormone receptor beta (Homo sapiens), P10828 | TRbeta-SRC2 peptide binding, fluorescence polarization; receptor liganded with 1 µM T3 | Potency, µM (series often up to 106 µM), for the others: top-dose activity change, negative = inhibition, actives largely listed as inhibitors | hit rate 0.065% among 280,000;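 note: plate controls were bound peptide for no effect and peptide without receptor for full effect; nearly all actives have a fitted effect of over 50% in size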
Target sequence (P10828 whole entry, looked up): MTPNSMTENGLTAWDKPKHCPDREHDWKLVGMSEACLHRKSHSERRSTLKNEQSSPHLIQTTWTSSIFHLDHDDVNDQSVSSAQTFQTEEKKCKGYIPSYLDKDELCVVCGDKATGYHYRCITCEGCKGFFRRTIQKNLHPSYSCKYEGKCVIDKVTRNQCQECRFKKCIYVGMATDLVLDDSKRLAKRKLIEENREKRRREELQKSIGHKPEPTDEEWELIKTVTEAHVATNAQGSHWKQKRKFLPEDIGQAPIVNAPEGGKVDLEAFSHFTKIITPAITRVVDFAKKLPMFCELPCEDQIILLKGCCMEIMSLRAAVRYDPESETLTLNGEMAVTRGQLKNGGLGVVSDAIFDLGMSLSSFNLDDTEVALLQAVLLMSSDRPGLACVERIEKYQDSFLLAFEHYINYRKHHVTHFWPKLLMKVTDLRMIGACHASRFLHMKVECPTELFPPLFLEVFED
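Read-out is fluorescence polarization (555 nm excitation, 632 nm emission) of a Texas Red SRC2 coactivator peptide; loss of signal reflects blocked binding to human TRb ligand-binding domain in the presence of 1 uM T3.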
Tau fluor counter – Counterscreen qHTS for Inhibitors of Tau Fibril Formation, Fluorescence Polarization; Potency, µM (titrated, usually from 57.7 µM), for the others: at the highest dose activity change, negative = decrease; AID 1463, 2008; tau K18 P301L Alexa594 fluorescence, heparin fibrillization; hit rate 0.93% among 280,000; note: nearly all actives have a fitted effect of over 55% in size
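Human tau K18 P301L (15 uM unlabeled, 0.24 uM Alexa 594-labeled) in 100 mM sodium acetate pH 7 with 20 uM heparin, 6 hr at 37 C. ThT 30 uM added, 1 hr ambient; Alexa 594 FP and total fluorescence read at 555/632 nm.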
Active calls of the source: *; ? = inconclusive; / = no result given; [ ] = dose if it differs, or a comment. Unless noted, calls come from the whole dose curve; as a rule, active = well fitted curve in the direction sought with a large enough effect; inconclusive = small, poorly fitted or top-dose-only effect, or another doubt; inactive = no such curve, though single readings can be large; an effect the other way counts as inactive or inconclusive. Unless noted, % is set by controls: 0 for no effect and ±100 for the full control effect; potency is the fitted concentration of half-maximal effect.

SMILES | Tau ThT inhib | Tau fibril FP | TexasRed fluor | TRb-SRC2 inh | Tau fluor counter
CCOC(=O)c1ccc(NC(=O)Nc2ccc(OC)c(OC)c2)cc1 | ? | ? | -1.2% | 0.9% | 12.6µM*[quencher]
COc1ccc(C(=O)/C(C#N)=N/Nc2ccc([N+](=O)[O-])cc2)cc1 | 3.98µM* | 1.3% | -2.9% | 2.5% | ?
CC(=O)OC[C@H]1O[C@@H](O/N=C\[C@@H](C)[C@H](OCc2ccccc2)C(C)C)[C@H](OC(C)=O)[C@@H](OC(C)=O)[C@H]1OC(C)=O | -2.0%[11.5 µM] | 1.9%[11.6 µM] | ? | -9.1%[11.2 µM] | -3.5%[11.6 µM]
Cc1ccc(/C=C/C(=O)c2c(C)cc(C)[nH]c2=O)cc1 | -11.2% | 5.4% | -3.3% | -2.3% | -2.1%
CC(=O)c1ccc(Nc2c3c(nc4ccccc24)CCCC3)cc1 | -7.4% | 10.1% | -2.4% | 1.3% | -10.3%
Cc1cc(C)cc(NS(=O)(=O)c2ccc3[nH]cc(C(=O)NCc4ccccc4Cl)c(=O)c3c2)c1 | 5.1% | 3.16µM* | ? | -14.5% | ?
O=S(=O)(Nc1cc(F)ccc1F)c1ccc2[nH]c3c(c2c1)CCCCC3 | -7.8% | ? | -19.6% | 3.1% | 12.6µM*[quencher]
Cc1cc(O)c(C(C[N+](=O)[O-])c2ccc(Cl)cc2Cl)c(=O)o1 (stereo unspecified) | 28.2µM* | ? | 0.3% | 7.4% | -21.6%
CCOc1ccc(NC(=S)Nc2ccc(OCC)cc2)cc1 | ? | 10.5% | 0.4% | 3.1% | -19.6%
COc1ccc(N2CC(NC(=O)COc3ccc4ccccc4c3)CC2=O)cc1OC (stereo unspecified) | -14.7% | -3.7% | -0.6% | -2.4% | -11.4%
COc1ccc(S(=O)(=O)N2CCN(Cc3nc4ccc(C)cc4o3)CC2)cc1OC | 6.7% | 4.5% | -1.4% | -7.7% | 6.3%
CCSC(=O)N(CC(C)C)CC(C)C | / | / | -4.7%[201 µM] | 2.9%[201 µM] | /
CCNc1nc(N)c(C(=O)c2ccc(Cl)s2)s1 | 12.6µM* | 7.6% | -8.2% | 0.0% | ?
CC(=O)c1ccc(N=Nc2ccc(C)cc2)cc1 | 4.47µM* | 2.7% | -2.3% | -1.5% | -24.7%
CC1(C)CC(Nc2ccc(Nc3ccccc3)cc2)CC(C)(C)N1 | ? | ? | -4.2% | -1.3% | 28.2µM*[quencher]
O=C1NN(c2ccc(F)cc2)C(=O)/C1=C\c1cnn(-c2ccccc2)c1 | 5.4% | -1.9% | -0.7% | -11.7% | 4.6%
C=C(C)CC1(c2ccccc2)Oc2ccccc2-c2nc3cc(Cl)c(Cl)cc3nc21 (stereo unspecified) | -3.4%[11.5 µM] | -9.1%[11.6 µM] | 0.2%[11.2 µM] | 4.3%[11.2 µM] | -0.2%[11.6 µM]
COc1ccc(C(=O)N/N=C/c2ccc(OC(=O)c3cccc4ccccc34)c([N+](=O)[O-])c2)cc1 | 5.01µM* | -1.6% | -0.1% | 9.5% | ?
CCOC(=O)N1CCN(c2ncnc3c2[nH]c2ccc(F)cc23)CC1 | ? | 6.5% | 0.0% | 1.4% | -30.0%
COc1ccc(OCC(=O)Nc2cccc(-c3nc4ccccc4[nH]3)c2)cc1 | ? | ? | -0.9% | 1.3% | 20µM*[quencher]
O=C(/C=C/c1ccccc1)c1ccccc1 | ? | 16.0% | -4.2% | -4.0% | 5.7%
Cc1cccc(OCc2ccc(-c3nc(C#N)c(N4CCN(c5ccccc5)CC4)o3)o2)c1 | -12.2% | -7.5% | 6310µM*[quencher] | -21.1% | -21.2%
COc1ccc(-c2cc(-c3ccc(OC)c(OC)c3)n[nH]2)c(O)c1 | -9.4% | 1.5% | -12.1% | -13.5% | 15.8µM*[quencher]
CSc1ncc2c(n1)-c1ccccc1N(Cc1ccccc1)S2(=O)=O | -12.3% | -11.0% | -2.0% | 6.6% | ?
CCN(CC)c1ccc(NC(=S)Nc2ccc(F)cc2)cc1 | 12.6µM* | ? | 0.2% | ? | ?
